KB-3-1 cytotox – qHTS assay for MDR1-selective chemotherapeutics: Primary screen using the parental adenocarcinoma cell KB-3-1 | KB-3-1 viability, CellTiter-Glo ATP luminescence, 72 h | Potency, µM (top dose mostly 46.1 µM), hits mostly cytotoxic | 400,000 tested, 1.4% active | AID 1347075, 2019; note: potency is the fitted concentration of half-maximal effect; % is set by controls: 0 for no effect and ±100 for the full control effect; nearly all actives have a fitted effect of over 60% in size
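Parental KB-3-1 adenocarcinoma cells in phenol-red-free DMEM with 10% FBS were pin-treated with compounds at several concentrations, incubated 72 h at 37 °C, and viability read by CellTiter-Glo luminescence; concentration-effect curves were fitted after normalization.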
KB-V1 cytotox – qHTS assay for MDR1-selective chemotherapeutics: Primary screen using the drug-selected MDR subline cells KB-V1; KB-V1 MDR cells viability, CellTiter-Glo, 72 h; Potency, µM (titrated, usually from 46.1 µM), hits mostly cytotoxic; 400,000 tested, 3.4% active; AID 1347076, 2019; note: potency is the fitted concentration of half-maximal effect; % is set by controls: 0 for no effect and ±100 for the full control effect; nearly all actives have a fitted effect of over 60% in size
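qHTS viability screen in drug-selected KB-V1 MDR cells: 72 h compound treatment at 37 degrees C, ATP luminescence end point.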
MCF10A rerep – A quantitative high throughput screen for small molecules that induce DNA re-replication in MCF 10a normal breast cells | MCF 10A DNA re-replication, Hoechst nuclear intensity, 48 h | Potency, µM (titrated, usually from 46.1 µM), for inactives: at the highest dose activity, positive = re-replication, most hits filed as activators | 350,000 tested, 2.9% active; note: potency is the fitted concentration of half-maximal effect; % of control where 0% means no effect; nearly all actives have a fitted effect of over 50% in size
DRD3 agonist – qHTS of D3 Dopamine Receptor Agonist: qHTS | D(3) dopamine receptor (Homo sapiens), P35462 | D3R DiscoveRx beta-arrestin cells, luminescence, 90 min | max activation, % | 410,000 tested, 0.58% active; in the data active = max activation above about 30%; note: 0% is about no effect
Target sequence (P35462 whole entry, looked up): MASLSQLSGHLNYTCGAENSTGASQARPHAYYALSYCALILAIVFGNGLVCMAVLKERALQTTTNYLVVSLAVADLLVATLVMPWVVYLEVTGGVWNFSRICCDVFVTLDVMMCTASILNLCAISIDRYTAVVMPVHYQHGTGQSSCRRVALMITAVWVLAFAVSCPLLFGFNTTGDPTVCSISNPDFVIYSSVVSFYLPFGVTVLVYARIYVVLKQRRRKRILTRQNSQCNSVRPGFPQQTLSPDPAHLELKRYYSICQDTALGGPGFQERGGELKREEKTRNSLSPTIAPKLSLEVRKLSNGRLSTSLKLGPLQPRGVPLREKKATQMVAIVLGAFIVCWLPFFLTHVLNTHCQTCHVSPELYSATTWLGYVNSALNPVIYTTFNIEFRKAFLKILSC
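Agonist-mode cell screen: cells plated at 1500/well and incubated overnight at 37 °C, then exposed to library compounds for 90 min at 37 °C. Detection reagent was added for 30–60 min at room temperature, and luminescence was read.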
D3 antag – qHTS of D3 Dopamine Receptor Antagonist: qHTS; D(3) dopamine receptor (Homo sapiens), P35462; D3R cells, DiscoveRx beta-arrestin luminescence, antagonist mode; hits give low values; max response, negative = inhibition, %; 360,000 tested, 2.5% active; AID 652054, 2013; in the data active = max response below about -50%; inconclusive = no clear call, values can overlap the other calls; note: % is set by controls: 0 for no effect and ±100 for the full control effect
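Cells expressing the human receptor were seeded at 1500 cells/well, incubated overnight at 37 degrees C in 5% CO2, then exposed to library compounds with dopamine controls for 90 minutes at 37 degrees C before luminescent detection.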
SW480 rereplic – A quantitative high throughput screen for small molecules that induce DNA re-replication in SW480 colon adenocarcinoma cells; SW480 DNA re-replication, Hoechst DNA content imaging, 48 h; Potency, µM (series often up to 46.1 µM), for inactives: at the top dose re-replication activation, hits mostly activators; 340,000 tested, 1.8% active; AID 624297, 2012; note: potency is the fitted concentration of half-maximal effect; % of control where 0% means no effect; nearly all actives have a fitted effect of over 55% in size
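Quantitative HTS format with DMSO vehicle controls; 48 hr drug incubation at 37 C, then 40 min Hoechst staining and scanning imager measurement at 405 nm excitation.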
* hit, by the source's call; i = inactive; ? = inconclusive; · = not tested or not shown; [ ] = remark or other dose. Most compounds without a hit are left out; they make up all but 8.9% or so of the library. Unless noted, calls come from the whole dose curve; as a rule, active = well fitted curve in the direction sought with a large enough effect; inconclusive = small, poorly fitted or top-dose-only effect, or another doubt; inactive = no such curve, though single readings can be large; an effect the other way counts as inactive or inconclusive.

SMILES	KB-3-1 cytotox	KB-V1 cytotox	MCF10A rerep	DRD3 agonist	D3 antag	SW480 rereplic
Cc1ccc(C(=O)CSC2=C(C#N)C(c3ccco3)CC(=O)N2)c(C)c1 (stereo unspecified)	i	14.6µM*	24.6%	-16.1	4.3	-3.3%
COC(=O)C(C)(C(=O)OC)c1ccc([N+](=O)[O-])cn1	i	i	-179.2%[0.0737 µM]	0.4	6.1	-3.4%
CC1(C(=O)O)CCC2(C)CCC3(C)C(=CC(=O)C4C5(C)CCC(=O)C(C)(C)C5CCC43C)C2C1 (stereo unspecified)	i	i	·	-3.0	4.5	·
Cc1ccc2oc(-c3ccc(C)c(NC(=O)c4ccc(N5CCC(C)CC5)c([N+](=O)[O-])c4)c3)nc2c1	i	?	·	-8.7	·	·
Cc1c(C)n(C)c2ccc(C(=O)NCCCN3CCCC3)cc12	i	i	6.1%	2.0	-0.3	-6.0%
CCOc1ncccc1C(=O)NCC(c1ccco1)N1CCCCC1 (stereo unspecified)	i	?	17.3%	1.5	18.1	1.8%
Cc1ccc(C2C(C(=O)c3cc4ccccc4o3)=C(O)C(=O)N2CCN2CCOCC2)cc1 (stereo unspecified)	i	i	20.6µM*	0.3	-15.6	-0.5%
Cc1ccc(NC(=O)CSc2nnc3c(n2)[nH]c2ccccc23)cc1	i	i	-12.9%	3.6	0.7	-20.9%
COc1cccc(N2CCN(C(=O)c3ccc4c(Cl)c5c(nc4c3)CCCC5)CC2)c1	i	i	·	14.0	·	·
CC(=O)Nc1cccc(NC(=O)Cc2csc(COc3cccc(C)c3)n2)c1	i	?	·	8.2	·	·
O=C(COCc1cc(-c2ccc3c(c2)OCO3)on1)NCc1ccccc1Cl	i	i	·	5.0	·	·
Cc1ccccc1C(=O)NCC(=O)OCC(=O)NNC(=O)c1ccccc1F	i	i	·	-7.3	?	·
Cc1c(Br)c([N+](=O)[O-])nn1CCCC(=O)N1CCN(c2ccccc2)CC1	?	20.6µM*	-36.7%	-8.5	-5.5	-14.6%
COC(=O)c1ccccc1NC(=O)C1CCCN(C(=O)c2cnn(-c3ccc(F)cc3)c2-n2cccc2)C1 (stereo unspecified)	?	18.4µM*	·	8.5	·	·
O=C(CSc1nnc(CNc2ccccc2)o1)N1CCCc2ccccc21	i	13µM*	-5.0%	4.2	11.6	-2.5%
Cc1ccc(NC(=O)C2C3CC4OC(=O)C2C4C3)cc1Cl (stereo unspecified)	i	i	3.66µM*	-1.9	7.8	0.7%
COc1ccc(-n2nc3c(N4CCC(C(=O)NCCc5ccccc5C)CC4)nnc(C)c3c2C)cc1	i	i	9.2µM*	-7.1	-2.7	?
CN(Cc1c(C(=O)N/N=C/c2ccccc2)nnn1-c1nonc1N)c1ccccc1	i	i	6.9%	3.2	-9.5	0.6%
C=CCOc1ccc(/C=C2\SC(=S)N(N3CCOCC3)C2=O)cc1	i	i	-3.5%	9.3	2.3	5.8µM*
Cc1nn(-c2ccccc2)c(C)c1NC(=O)COc1ccccc1C#N	i	i	·	-3.8	-4.5	·
Cn1c(-c2ccccc2)cc2c3no[n+]([O-])c3ccc21	3.66µM*	?	?	-0.6	-15.8	3.66µM*
CCn1c(COc2ccccc2C)nnc1SCC(=O)CC(=O)Nc1ccccc1OC	i	8.2µM*	?	-4.7	-16.2	0.2%
CC(=O)Nc1cccc(NC(=O)C(=O)NCCc2csc3nc(-c4ccccc4F)nn23)c1	i	i	·	18.7	·	·
O=C(NC1CCCCCC1)c1ccc2c(c1)sc1nc(-c3ccc(F)cc3)cn12	·	·	·	-1.1	·	·
Cc1nc2n[nH]c(N)c2nc1C	?	i	·	1.2	12.1	·
